{"source": "the supplement of paper PMC10121225", "note": "Structures can show the parent of a compound that is named as a salt.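 Note: immunostained co-cultures imaged by high-content microscopy, Z-score per plate against mean and SD of 0.1% DMSO wells, compounds added on differentiation day 18, analysed day 21.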"}
{"test_system": "hN + hpA co-culture (H1 iNGN2 human neurons + human primary astrocytes)", "assay": "presynaptic density (SYNAPSIN1 puncta per MAP2 neurite area), Z-score vs DMSO controls; higher = more presynaptic puncta (synapse-promoting)", "settings": "3 µM; 72 h"}
{"smiles": "O=C(Nc1cccc(Cl)c1)Nc1ncc(CCNc2ncnc3ccsc23)s1", "note": "[SNS-314 Mesylate]", "presynaptic density (Z-score)": -0.232}
{"smiles": "O=C(Nc1cccc(Nc2ncc(Br)c(NCCc3cnc[nH]3)n2)c1)N1CCCC1", "presynaptic density (Z-score)": -0.439}
{"smiles": "CCn1c(-c2nonc2N)nc2c(C#CC(C)(C)O)ncc(OC[C@H]3CCCNC3)c21", "presynaptic density (Z-score)": -0.664}
{"smiles": "O=C(Nc1cccnc1)N1CCC(Cc2cccc(Oc3ccc(C(F)(F)F)cn3)c2)CC1", "presynaptic density (Z-score)": -1.87}
{"smiles": "O=C1NC(=O)/C(=C/c2ccc(-c3ccc(F)cc3O)o2)S1", "presynaptic density (Z-score)": 0.652}
{"smiles": "CCCC(C)NC(=O)c1ccc(Cl)c(Cl)c1", "note": "(stereo not given)", "presynaptic density (Z-score)": -0.211}
{"smiles": "Cn1c(N2CCCCS2(=O)=O)nc(C(=O)NCc2ccc(F)cc2)c(O)c1=O", "presynaptic density (Z-score)": -1.68}
{"smiles": "OC[C@H]1O[C@@H](c2ccc(Cl)c(Cc3ccc(O[C@H]4CCOC4)cc3)c2)[C@H](O)[C@@H](O)[C@@H]1O", "presynaptic density (Z-score)": -0.331}
{"smiles": "O=C1NC(=O)/C(=C/c2cccc(C(F)(F)F)c2)S1", "presynaptic density (Z-score)": -1.18}
{"smiles": "CN1CC(=O)N2[C@H](c3ccc4c(c3)OCO4)c3[nH]c4ccccc4c3C[C@@H]2C1=O", "note": "[Tadalafil]", "presynaptic density (Z-score)": -0.533}
{"smiles": "Nc1nc(CC(=O)Nc2ccc(CCNC[C@H](O)c3ccccc3)cc2)cs1", "note": "[Mirabegron]", "presynaptic density (Z-score)": -0.111}
{"smiles": "NCc1c[nH]c(=S)n1C1CCc2c(F)cc(F)cc2C1", "note": "[(R)-Nepicastat HCl]", "presynaptic density (Z-score)": 0.738}
{"smiles": "CNC(=O)c1ccc2cc([C@@]3(O)CCn4cncc43)ccc2c1", "note": "[TAK-700 (Orteronel)]", "presynaptic density (Z-score)": 0.215}
{"smiles": "CN1CCC[C@@H]1CCO[C@](C)(c1ccccc1)c1ccc(Cl)cc1", "note": "[Clemastine]", "presynaptic density (Z-score)": -0.781}
{"smiles": "CC(C)c1noc(N2CCC(COc3ccc(-c4ccc(S(C)(=O)=O)cc4)nc3)CC2)n1", "presynaptic density (Z-score)": 0.0886}
